According to PMC7862700, “An all-to-all approach to the identification of sequence-specific readers for epigenetic DNA modifications on cytosine”:

Assays:
Experiment in all cases: DAPPL (digital affinity profiling via proximity ligation, sequencing); 10 mM Tris-HCl pH 7.5, 50 mM NaCl, 1 mM DTT, 4% glycerol, room temperature, 30 min; GST-TFs on glutathione beads, 16-mer random dsDNA library, 0.1% formaldehyde crosslink after washing; high values mean tight binding
Details in all cases: protein: recombinant; tags: N-terminal GST; dsDNA, one strand shown
FLI1 = biological target: T1, FLI1 (Homo sapiens, UniProt Q01543 1-452)
T1 sequence: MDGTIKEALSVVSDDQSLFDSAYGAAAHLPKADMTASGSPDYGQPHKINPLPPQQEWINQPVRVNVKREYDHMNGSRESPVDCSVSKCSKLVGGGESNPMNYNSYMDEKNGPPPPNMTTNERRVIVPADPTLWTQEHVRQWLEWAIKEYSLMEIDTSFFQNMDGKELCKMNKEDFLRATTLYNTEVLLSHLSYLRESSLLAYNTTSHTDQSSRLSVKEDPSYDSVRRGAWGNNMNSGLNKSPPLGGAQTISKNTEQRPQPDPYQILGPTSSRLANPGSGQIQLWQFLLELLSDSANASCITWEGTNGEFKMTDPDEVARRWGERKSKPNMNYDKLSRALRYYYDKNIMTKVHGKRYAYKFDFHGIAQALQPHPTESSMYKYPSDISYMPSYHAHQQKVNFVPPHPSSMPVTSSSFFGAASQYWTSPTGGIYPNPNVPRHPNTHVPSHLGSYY
How it was run: (§1)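 Binding signal is given per hexamer as its read frequency for a factor divided by its frequency in the tag-only sample. GST-fused human transcription factors were expressed in yeast, captured on glutathione beads, barcoded with DNA and pooled with that sample, then incubated with 200 nmole of a 16-mer random double-stranded DNA library in Tris/NaCl/DTT/glycerol buffer for 30 min at room temperature. The pools were then washed, crosslinked, proximity-ligated, amplified by PCR and sequenced on an Illumina NextSeq500.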

GABPA = biological target: T2, GABPA (Homo sapiens, UniProt Q06546 1-454)
T2 sequence: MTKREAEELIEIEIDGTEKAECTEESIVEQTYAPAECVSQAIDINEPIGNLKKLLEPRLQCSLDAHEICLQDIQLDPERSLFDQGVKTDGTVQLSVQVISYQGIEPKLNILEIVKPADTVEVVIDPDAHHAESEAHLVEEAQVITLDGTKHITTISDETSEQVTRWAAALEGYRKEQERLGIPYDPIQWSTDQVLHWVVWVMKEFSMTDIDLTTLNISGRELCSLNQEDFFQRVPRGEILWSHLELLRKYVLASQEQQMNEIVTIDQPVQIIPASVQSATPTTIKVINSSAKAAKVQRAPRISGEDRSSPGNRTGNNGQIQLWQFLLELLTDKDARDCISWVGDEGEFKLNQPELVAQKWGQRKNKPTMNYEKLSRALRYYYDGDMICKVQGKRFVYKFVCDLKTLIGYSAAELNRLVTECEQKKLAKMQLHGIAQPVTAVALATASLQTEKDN
How it was run: as §1

ERG = biological target: T3, ERG (Homo sapiens, UniProt P11308 1-479)
T3 sequence: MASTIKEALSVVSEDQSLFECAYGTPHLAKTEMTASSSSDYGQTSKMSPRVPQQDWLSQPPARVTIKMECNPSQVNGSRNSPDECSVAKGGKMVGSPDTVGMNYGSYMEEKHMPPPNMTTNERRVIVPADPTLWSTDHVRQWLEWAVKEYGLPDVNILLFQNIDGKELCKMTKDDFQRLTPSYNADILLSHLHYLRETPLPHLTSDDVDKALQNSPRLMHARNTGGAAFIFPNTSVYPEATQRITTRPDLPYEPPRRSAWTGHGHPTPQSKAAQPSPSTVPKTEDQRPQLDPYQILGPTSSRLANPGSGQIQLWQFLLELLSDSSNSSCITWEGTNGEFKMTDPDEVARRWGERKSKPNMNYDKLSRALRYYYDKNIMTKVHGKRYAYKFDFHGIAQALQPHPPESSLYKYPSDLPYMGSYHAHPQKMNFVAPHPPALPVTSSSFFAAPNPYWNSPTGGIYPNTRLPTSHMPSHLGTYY
How it was run: as §1

ELF1 = ELF1 (Homo sapiens, UniProt P32519 1-619)
Chain of ELF1 (P32519 whole entry): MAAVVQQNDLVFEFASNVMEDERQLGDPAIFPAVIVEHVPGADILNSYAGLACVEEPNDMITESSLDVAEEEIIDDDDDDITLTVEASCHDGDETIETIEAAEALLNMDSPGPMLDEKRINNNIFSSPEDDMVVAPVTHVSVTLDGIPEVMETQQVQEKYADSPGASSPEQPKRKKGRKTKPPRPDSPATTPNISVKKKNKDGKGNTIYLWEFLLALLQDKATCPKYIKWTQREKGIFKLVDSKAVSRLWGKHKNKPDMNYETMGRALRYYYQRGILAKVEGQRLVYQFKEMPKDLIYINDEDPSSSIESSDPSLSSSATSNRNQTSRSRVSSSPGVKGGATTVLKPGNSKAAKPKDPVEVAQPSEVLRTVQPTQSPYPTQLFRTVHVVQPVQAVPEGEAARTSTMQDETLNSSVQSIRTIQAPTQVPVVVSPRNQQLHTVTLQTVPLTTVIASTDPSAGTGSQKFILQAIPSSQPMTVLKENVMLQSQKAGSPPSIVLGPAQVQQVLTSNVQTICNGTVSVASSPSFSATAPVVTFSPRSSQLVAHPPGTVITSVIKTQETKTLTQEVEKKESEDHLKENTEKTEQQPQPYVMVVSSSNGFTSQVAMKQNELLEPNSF
How it was run: as §1

EHF = biological target: T4, EHF (Homo sapiens, UniProt Q9NZC4 1-300)
T4 sequence: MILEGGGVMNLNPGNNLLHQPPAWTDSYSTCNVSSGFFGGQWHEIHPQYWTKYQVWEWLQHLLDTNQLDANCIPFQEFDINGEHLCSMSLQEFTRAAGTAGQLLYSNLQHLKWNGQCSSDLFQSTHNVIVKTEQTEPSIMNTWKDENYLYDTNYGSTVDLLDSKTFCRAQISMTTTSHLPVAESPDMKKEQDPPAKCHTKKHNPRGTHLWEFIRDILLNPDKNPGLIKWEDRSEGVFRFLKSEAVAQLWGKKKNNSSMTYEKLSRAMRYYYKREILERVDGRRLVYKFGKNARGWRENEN
How it was run: as §1

SPI1 = SPI1 (Homo sapiens, UniProt P17947 1-270)
How it was run: as §1

ELK3 = biological target: T5, ELK3 (Homo sapiens, UniProt P41970 1-407)
T5 sequence: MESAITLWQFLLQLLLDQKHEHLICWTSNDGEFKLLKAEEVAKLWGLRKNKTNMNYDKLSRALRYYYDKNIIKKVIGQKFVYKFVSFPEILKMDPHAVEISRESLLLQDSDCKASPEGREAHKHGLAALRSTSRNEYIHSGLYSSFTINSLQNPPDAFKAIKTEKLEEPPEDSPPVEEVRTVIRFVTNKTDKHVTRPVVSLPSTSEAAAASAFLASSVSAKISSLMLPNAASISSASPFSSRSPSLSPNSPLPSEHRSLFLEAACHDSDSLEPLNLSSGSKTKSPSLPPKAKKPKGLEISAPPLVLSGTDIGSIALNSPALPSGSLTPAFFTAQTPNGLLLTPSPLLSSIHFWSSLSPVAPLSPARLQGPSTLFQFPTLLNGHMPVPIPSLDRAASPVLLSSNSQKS
How it was run: as §1

ETV5 = ETV5 (Homo sapiens, UniProt P41161 1-510)
Chain of ETV5 (P41161 whole entry): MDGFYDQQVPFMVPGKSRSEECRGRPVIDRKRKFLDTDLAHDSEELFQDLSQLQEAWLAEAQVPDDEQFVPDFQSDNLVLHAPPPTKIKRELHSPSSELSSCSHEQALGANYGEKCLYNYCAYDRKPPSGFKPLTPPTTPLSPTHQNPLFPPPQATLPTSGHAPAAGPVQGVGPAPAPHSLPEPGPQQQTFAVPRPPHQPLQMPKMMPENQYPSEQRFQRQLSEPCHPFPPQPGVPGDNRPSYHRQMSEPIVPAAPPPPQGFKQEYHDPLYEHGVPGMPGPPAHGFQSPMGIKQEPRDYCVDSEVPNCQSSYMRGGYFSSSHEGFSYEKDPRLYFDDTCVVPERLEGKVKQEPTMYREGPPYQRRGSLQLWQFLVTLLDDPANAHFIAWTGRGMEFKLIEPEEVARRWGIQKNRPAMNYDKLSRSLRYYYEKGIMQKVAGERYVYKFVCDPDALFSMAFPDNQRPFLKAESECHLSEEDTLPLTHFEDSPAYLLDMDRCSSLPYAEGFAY
How it was run: as §1

SPIC = biological target: T6, SPIC (Homo sapiens, UniProt Q8N5J4 1-248)
T6 sequence: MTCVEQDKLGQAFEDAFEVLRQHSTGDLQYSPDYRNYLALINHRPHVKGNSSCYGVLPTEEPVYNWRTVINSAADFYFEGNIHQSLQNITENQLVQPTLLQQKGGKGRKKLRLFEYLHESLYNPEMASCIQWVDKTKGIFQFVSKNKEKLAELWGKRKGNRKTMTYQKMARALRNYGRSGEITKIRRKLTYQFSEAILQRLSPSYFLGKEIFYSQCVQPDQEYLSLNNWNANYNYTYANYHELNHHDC
How it was run: as §1

ELF4 = ELF4 (Homo sapiens, UniProt Q99607 1-663)
Chain of ELF4 (Q99607 whole entry): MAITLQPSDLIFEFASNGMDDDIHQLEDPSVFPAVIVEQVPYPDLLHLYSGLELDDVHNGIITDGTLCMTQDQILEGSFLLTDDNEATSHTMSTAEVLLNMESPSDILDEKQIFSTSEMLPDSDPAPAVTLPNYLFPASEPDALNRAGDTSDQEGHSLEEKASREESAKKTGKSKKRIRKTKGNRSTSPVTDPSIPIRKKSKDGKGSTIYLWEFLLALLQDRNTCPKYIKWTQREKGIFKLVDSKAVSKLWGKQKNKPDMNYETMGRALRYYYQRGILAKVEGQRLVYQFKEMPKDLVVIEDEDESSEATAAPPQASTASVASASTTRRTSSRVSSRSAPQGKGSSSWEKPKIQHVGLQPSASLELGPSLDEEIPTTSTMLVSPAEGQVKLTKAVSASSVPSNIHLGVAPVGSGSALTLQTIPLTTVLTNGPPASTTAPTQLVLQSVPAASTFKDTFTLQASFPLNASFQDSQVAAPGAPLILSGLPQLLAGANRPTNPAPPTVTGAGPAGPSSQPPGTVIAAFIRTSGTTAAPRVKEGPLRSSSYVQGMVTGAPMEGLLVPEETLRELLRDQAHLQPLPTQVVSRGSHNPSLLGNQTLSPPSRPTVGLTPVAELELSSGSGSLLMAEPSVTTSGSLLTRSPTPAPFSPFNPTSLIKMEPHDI
How it was run: as §1

ETV1 = ETV1 (Homo sapiens, UniProt P50549 1-477)
Chain of ETV1 (P50549 whole entry): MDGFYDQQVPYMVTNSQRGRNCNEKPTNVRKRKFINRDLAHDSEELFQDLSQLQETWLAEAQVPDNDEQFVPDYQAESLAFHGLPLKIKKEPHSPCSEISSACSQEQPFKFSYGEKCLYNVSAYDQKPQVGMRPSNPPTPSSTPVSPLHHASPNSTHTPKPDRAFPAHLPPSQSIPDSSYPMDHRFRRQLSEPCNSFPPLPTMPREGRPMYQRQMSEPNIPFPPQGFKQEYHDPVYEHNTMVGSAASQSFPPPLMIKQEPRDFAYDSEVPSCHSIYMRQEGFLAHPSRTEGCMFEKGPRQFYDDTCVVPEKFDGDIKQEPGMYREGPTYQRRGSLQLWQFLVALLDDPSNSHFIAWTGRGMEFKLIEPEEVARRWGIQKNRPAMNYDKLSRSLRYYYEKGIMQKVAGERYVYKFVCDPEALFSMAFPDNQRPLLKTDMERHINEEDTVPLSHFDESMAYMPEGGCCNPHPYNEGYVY
How it was run: as §1

ERF = biological target: T7, ERF (Homo sapiens, UniProt P50548 1-548)
T7 sequence: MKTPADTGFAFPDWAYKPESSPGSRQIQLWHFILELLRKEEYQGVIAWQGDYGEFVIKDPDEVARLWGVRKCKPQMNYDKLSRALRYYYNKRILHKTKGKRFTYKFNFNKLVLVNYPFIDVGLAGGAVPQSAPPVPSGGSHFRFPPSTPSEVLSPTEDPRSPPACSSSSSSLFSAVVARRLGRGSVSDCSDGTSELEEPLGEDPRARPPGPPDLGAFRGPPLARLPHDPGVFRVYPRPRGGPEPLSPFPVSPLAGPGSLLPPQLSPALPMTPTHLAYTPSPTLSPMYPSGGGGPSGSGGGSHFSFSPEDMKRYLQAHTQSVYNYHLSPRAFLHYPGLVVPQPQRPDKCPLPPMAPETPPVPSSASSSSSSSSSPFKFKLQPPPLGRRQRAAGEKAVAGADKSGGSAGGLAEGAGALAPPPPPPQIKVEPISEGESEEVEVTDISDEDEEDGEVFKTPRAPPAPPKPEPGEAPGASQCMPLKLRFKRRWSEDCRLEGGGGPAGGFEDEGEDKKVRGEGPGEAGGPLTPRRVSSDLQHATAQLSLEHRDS
How it was run: as §1

ETV3L = biological target: T8, ETV3L (Homo sapiens, UniProt Q6ZN32 1-361)
T8 sequence: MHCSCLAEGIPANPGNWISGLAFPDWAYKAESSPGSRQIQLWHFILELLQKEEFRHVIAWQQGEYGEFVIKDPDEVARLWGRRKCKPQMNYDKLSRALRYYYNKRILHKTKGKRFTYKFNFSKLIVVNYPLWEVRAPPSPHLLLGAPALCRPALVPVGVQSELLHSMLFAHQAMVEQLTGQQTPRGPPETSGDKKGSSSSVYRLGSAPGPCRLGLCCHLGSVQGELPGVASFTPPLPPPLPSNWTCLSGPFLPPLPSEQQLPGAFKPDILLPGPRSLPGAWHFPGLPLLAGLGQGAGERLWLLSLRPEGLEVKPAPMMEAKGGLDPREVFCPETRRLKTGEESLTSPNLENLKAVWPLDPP
How it was run: as §1

ETS2 = biological target: T9, ETS2 (Homo sapiens, UniProt P15036 1-469)
T9 sequence: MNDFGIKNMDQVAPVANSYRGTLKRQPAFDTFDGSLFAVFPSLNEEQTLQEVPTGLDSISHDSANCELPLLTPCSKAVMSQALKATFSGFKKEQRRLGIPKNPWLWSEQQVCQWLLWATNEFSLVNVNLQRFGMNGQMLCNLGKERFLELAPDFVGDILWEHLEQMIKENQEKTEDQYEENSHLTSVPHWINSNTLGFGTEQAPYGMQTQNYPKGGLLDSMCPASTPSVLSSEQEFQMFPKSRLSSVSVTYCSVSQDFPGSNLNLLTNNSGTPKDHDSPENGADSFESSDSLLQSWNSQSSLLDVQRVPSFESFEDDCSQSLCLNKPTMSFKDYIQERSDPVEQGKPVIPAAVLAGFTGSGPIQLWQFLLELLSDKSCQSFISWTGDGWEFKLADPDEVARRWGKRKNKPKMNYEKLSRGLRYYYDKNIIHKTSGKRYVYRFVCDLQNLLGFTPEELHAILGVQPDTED
How it was run: as §1

ETV3 = biological target: T10, ETV3 (Homo sapiens, UniProt P41162-2 1-143)
T10 sequence: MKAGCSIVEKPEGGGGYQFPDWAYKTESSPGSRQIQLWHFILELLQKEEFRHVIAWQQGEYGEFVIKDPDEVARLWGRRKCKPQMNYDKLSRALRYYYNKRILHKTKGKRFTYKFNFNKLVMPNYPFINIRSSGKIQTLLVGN
How it was run: as §1

ETV6 = ETV6 (Homo sapiens, UniProt P41212 1-452)
Chain of ETV6 (P41212 whole entry): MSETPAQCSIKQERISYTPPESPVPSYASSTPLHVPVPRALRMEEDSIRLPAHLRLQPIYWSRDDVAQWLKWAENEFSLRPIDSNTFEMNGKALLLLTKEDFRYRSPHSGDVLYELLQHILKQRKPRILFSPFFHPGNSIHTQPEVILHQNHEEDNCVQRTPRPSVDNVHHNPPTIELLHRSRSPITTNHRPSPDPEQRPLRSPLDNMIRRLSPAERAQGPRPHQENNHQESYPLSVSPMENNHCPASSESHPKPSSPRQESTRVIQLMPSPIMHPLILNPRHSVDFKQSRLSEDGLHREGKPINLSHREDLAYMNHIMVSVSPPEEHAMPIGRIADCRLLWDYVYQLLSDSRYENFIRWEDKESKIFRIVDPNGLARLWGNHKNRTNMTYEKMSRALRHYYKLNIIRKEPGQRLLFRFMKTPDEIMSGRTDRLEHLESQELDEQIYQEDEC
How it was run: as §1

SPIB = SPIB (Homo sapiens, UniProt Q01892 1-262)
Chain of SPIB (Q01892 whole entry): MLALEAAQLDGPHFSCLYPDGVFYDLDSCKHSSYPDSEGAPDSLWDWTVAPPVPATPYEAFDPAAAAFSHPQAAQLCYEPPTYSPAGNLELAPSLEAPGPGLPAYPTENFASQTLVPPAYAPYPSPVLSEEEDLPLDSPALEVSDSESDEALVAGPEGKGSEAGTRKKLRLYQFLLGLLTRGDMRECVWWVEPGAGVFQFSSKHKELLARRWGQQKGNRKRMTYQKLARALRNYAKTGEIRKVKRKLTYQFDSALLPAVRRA
How it was run: as §1

FEV = biological target: T11, FEV (Homo sapiens, UniProt Q99581 1-238)
T11 sequence: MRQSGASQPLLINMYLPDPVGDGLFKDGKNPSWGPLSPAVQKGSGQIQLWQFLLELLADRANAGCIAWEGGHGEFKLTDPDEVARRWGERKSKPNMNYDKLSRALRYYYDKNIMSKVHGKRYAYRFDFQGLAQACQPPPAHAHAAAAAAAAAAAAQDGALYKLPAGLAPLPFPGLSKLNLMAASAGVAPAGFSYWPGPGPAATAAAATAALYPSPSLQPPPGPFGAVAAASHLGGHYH
How it was run: as §1

ELF5 = biological target: T12, ELF5 (Homo sapiens, UniProt Q9UKW6-2 1-255)
T12 sequence: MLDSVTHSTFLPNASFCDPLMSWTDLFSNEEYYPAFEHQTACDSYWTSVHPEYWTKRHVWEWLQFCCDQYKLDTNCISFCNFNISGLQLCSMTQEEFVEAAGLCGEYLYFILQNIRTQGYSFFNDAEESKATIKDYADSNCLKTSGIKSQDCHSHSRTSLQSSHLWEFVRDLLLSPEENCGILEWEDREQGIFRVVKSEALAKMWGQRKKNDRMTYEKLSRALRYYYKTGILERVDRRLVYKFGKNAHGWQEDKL
How it was run: as §1

Sequence | binding signal (FLI1) | binding signal (GABPA) | binding signal (ERG) | binding signal (ELF1) | binding signal (EHF) | binding signal (SPI1) | binding signal (ELK3) | binding signal (ETV5) | binding signal (SPIC) | binding signal (ELF4) | binding signal (ETV1) | binding signal (ERF) | binding signal (ETV3L) | binding signal (ETS2) | binding signal (ETV3) | binding signal (ETV6) | binding signal (SPIB) | binding signal (FEV) | binding signal (ELF5)
GTTACG | 1.08 fold enrichment (6-mer frequency, TF over GST control) | 1.01 fold enrichment (6-mer frequency, TF over GST control) | 1.01 fold enrichment (6-mer frequency, TF over GST control) | 1.07 fold enrichment (6-mer frequency, TF over GST control) | 1.03 fold enrichment (6-mer frequency, TF over GST control) | 1.01 fold enrichment (6-mer frequency, TF over GST control) | 1.01 fold enrichment (6-mer frequency, TF over GST control) | 1.03 fold enrichment (6-mer frequency, TF over GST control) | 1.05 fold enrichment (6-mer frequency, TF over GST control) | 1.02 fold enrichment (6-mer frequency, TF over GST control) | 1.07 fold enrichment (6-mer frequency, TF over GST control) | 1.06 fold enrichment (6-mer frequency, TF over GST control) | 1.14 fold enrichment (6-mer frequency, TF over GST control) | 1.06 fold enrichment (6-mer frequency, TF over GST control) | 1.04 fold enrichment (6-mer frequency, TF over GST control) | 1.09 fold enrichment (6-mer frequency, TF over GST control) |  |  | 
CGCTAT | 1.13 fold enrichment (6-mer frequency, TF over GST control) | 1.07 fold enrichment (6-mer frequency, TF over GST control) | 1.09 fold enrichment (6-mer frequency, TF over GST control) | 1.09 fold enrichment (6-mer frequency, TF over GST control) | 1.06 fold enrichment (6-mer frequency, TF over GST control) | 1.11 fold enrichment (6-mer frequency, TF over GST control) | 1.13 fold enrichment (6-mer frequency, TF over GST control) | 1.1 fold enrichment (6-mer frequency, TF over GST control) | 1.01 fold enrichment (6-mer frequency, TF over GST control) | 1.15 fold enrichment (6-mer frequency, TF over GST control) | 1.09 fold enrichment (6-mer frequency, TF over GST control) | 1.16 fold enrichment (6-mer frequency, TF over GST control) |  | 1.03 fold enrichment (6-mer frequency, TF over GST control) | 1.14 fold enrichment (6-mer frequency, TF over GST control) | 1.09 fold enrichment (6-mer frequency, TF over GST control) | 1.12 fold enrichment (6-mer frequency, TF over GST control) | 1.04 fold enrichment (6-mer frequency, TF over GST control) | 1.16 fold enrichment (6-mer frequency, TF over GST control)
